# Results published in a collection of fitness landscapes (doi:10.1126/science.1257360).
# In all, about 140,000 sequences were measured (“enrichment ratio after two sorts for PhoP signalling”: median about 0, highest 2% from about 11 on). The sample as a whole holds a higher share of the highest values than the screen did.
# B1: PhoQ; a variant is named by its letters at X, in order, P23837 (parent)
# chain: MKKLLRLFFPLSLRVRFLLATAAVVLVLSLAYGMVALIGYSVSFDKTTFRLLRGESNLFYTLAKWENNKLHVELPENIDKQSPTMTLIYDENGQLLWAQRDVPWLMKMIQPDWLKSNGFHEIEADVNDTSLLLSGDHSIQQQLQEVREDDDDAEMTHSVAVNVYPATSRMPKLTIVVVDTIPVELKSSYMVWSWFIYVLSANLLLVIPLLWVAAWWSLRPIEALAKEVRELEEHNRELLNPATTRELTSLVRNLNRLLKSERERYDKYRTTLTDLTHSLKTPLXXLQXXLRSLRSEKMSVSDAEPVMLEQISRISQQIGYYLHRASMRGGTLLSRELHPVAPLLDNLTSALNKVYQRKGVNISLDISPEISFVGEQNDFVEVMGNVLDNACKYCLEFVEISARQTDEHLYIVVEDDGPGIPLSKREVIFDRGQRVDTLRPGQGVGLAVAREITEQYEGKIVAGESMLGGARMEVIFGRQHSAPKDE
# Variants of: B1
# Experiment: enrichment ratio after two sorts for PhoP signalling (ratio (wild type AVST 3.29)); higher = more functional
# Conditions: with PhoP (E. coli)
row,Variant,enrichment ratio
1,MYDG,≤ 0.25
2,PVQS,≤ 0.25
3,RRVW,≤ 0.25
4,HRAN,≤ 0.25
5,KEHR,≤ 0.25
6,SANM,9.22
7,NAVG,≤ 0.25
8,EVLL,≤ 0.25
9,KQMR,≤ 0.25
10,STIQ,14
11,KYIQ,≤ 0.25
12,SEIE,≤ 0.25
13,MEIQ,19.4
14,MDIQ,0.654
15,SEIQ,22.9
16,MMIQ,≤ 0.25
17,SEFQ,6.8
18,YTIQ,≤ 0.25
19,EGNN,≤ 0.25
20,NRRY,≤ 0.25
21,THCI,7.06
22,ANVR,≤ 0.25
23,HNSH,≤ 0.25
24,HYAD,≤ 0.25
25,LNEM,≤ 0.25

row,Variant,enrichment ratio
1,KKNT,≤ 0.25
2,FQCN,≤ 0.25
3,FNCN,≤ 0.25
4,TECN,60.8
5,KECN,≤ 0.25
6,SELN,8.08
7,GTCN,3.53
8,SECN,23.5
9,GMLN,0.729
10,FCCN,≤ 0.25
11,FECN,13
12,SNCN,7.42
13,GMCN,13.6
14,KSEA,≤ 0.25
15,VGRD,≤ 0.25
16,RFAS,≤ 0.25
17,LNVE,≤ 0.25
18,GWCA,≤ 0.25
19,ACRC,≤ 0.25
20,RCNS,≤ 0.25
21,FSFI,0.694
22,IGKY,≤ 0.25
23,SSNS,0.835
24,QECN,9.04
25,FEWI,≤ 0.25

row,Variant,enrichment ratio
1,TCCN,17.6
2,DCCN,≤ 0.25
3,MECN,12.6
4,NECN,≤ 0.25
5,VECN,≤ 0.25
6,FELN,13.7
7,FELA,2.53
8,MPYN,≤ 0.25
9,DKHY,≤ 0.25
10,CHTM,≤ 0.25
11,NPDP,≤ 0.25
12,DDIR,≤ 0.25
13,QAWL,19.9
14,NAWL,≤ 0.25
15,QAWI,≤ 0.25
16,QAWM,10.8
17,KAWL,≤ 0.25
18,QAWS,18.4
19,NGDG,≤ 0.25
20,NCII,≤ 0.25
21,YKNN,≤ 0.25
22,GHVH,≤ 0.25
23,HGGE,≤ 0.25
24,LYYP,≤ 0.25
25,LFEG,≤ 0.25

row,Variant,enrichment ratio
1,GEEY,≤ 0.25
2,SESY,25.4
3,TESY,23.2
4,GVSY,≤ 0.25
5,QESY,≤ 0.25
6,STSY,11.6
7,SRSY,≤ 0.25
8,YTSY,≤ 0.25
9,SQSY,8.96
10,NESY,≤ 0.25
11,KQSY,≤ 0.25
12,GESY,12.8
13,HTRW,≤ 0.25
14,TYTW,≤ 0.25
15,RVSE,≤ 0.25
16,PWWY,≤ 0.25
17,GELC,8.26
18,IGYI,≤ 0.25
19,YYAS,≤ 0.25
20,MKSY,≤ 0.25
21,SPSY,≤ 0.25
22,NMSY,≤ 0.25
23,SDSY,≤ 0.25
24,MMSY,2.46
25,SMSY,11.4

row,Variant,enrichment ratio
1,SNSY,12.8
2,MESY,14.8
3,KYSY,≤ 0.25
4,HYIP,≤ 0.25
5,DCSH,≤ 0.25
6,TCML,16.7
7,QPML,≤ 0.25
8,FCML,21.1
9,VCML,10
10,YCNL,≤ 0.25
11,FTML,12
12,KCML,≤ 0.25
13,YYML,≤ 0.25
14,YCML,12.7
15,FPML,≤ 0.25
16,TYML,0.784
17,YTML,5.16
18,ILLC,≤ 0.25
19,TKRF,≤ 0.25
20,EMVN,≤ 0.25
21,VCYH,≤ 0.25
22,HYMK,≤ 0.25
23,KEFY,≤ 0.25
24,LSFV,5.15
25,SLYE,≤ 0.25

row,Variant,enrichment ratio
1,FVML,13.2
2,NVML,≤ 0.25
3,TVML,1.47
4,EIFI,≤ 0.25
5,NLQN,≤ 0.25
6,IMRF,≤ 0.25
7,TCKR,≤ 0.25
8,CDCR,≤ 0.25
9,TEKR,≤ 0.25
10,TCCR,13.1
11,TECR,16.3
12,VECR,≤ 0.25
13,QFGW,≤ 0.25
14,KPGY,≤ 0.25
15,KAWY,≤ 0.25
16,VNCT,1.24
17,MEFD,≤ 0.25
18,AQTH,≤ 0.25
19,RGCH,≤ 0.25
20,WICH,≤ 0.25
21,AQCH,32.7
22,AGCH,11.6
23,AICH,15.1
24,TGCH,10.6
25,AHCH,2.08

row,Variant,enrichment ratio
1,NQCH,≤ 0.25
2,MICD,≤ 0.25
3,EHIV,≤ 0.25
4,FHVI,≤ 0.25
5,GTWL,≤ 0.25
6,IFFD,≤ 0.25
7,KVLP,≤ 0.25
8,LFKL,≤ 0.25
9,FTLI,10.3
10,SQLI,11.8
11,KYLI,≤ 0.25
12,STLI,12.4
13,DPLI,≤ 0.25
14,QPLI,≤ 0.25
15,ATLT,10.2
16,YTLI,12.8
17,SILI,4.12
18,ATLS,10.6
19,ATLI,15.7
20,SPLI,≤ 0.25
21,SDYI,≤ 0.25
22,CPPL,≤ 0.25
23,LICH,≤ 0.25
24,GFMC,≤ 0.25
25,RVDS,≤ 0.25

row,Variant,enrichment ratio
1,INFA,≤ 0.25
2,TVQC,4.14
3,FEAI,≤ 0.25
4,LSQY,≤ 0.25
5,KQLI,≤ 0.25
6,GALA,2.12
7,YALI,13.3
8,IILI,≤ 0.25
9,GALS,5.05
10,ITLI,8.76
11,NALI,4.49
12,GYLI,0.357
13,KALI,≤ 0.25
14,SALI,12.2
15,GTLI,15.8
16,GALI,14.1
17,ERQV,≤ 0.25
18,LRKP,≤ 0.25
19,KPPH,≤ 0.25
20,TPRP,≤ 0.25
21,FDPD,≤ 0.25
22,PKVE,≤ 0.25
23,RSAQ,≤ 0.25
24,LTLI,0.384
25,CTLI,≤ 0.25

row,Variant,enrichment ratio
1,HALI,12.2
2,HFLI,≤ 0.25
3,HALA,≤ 0.25
4,TTLI,12.4
5,LMQH,≤ 0.25
6,KFYQ,≤ 0.25
7,CSGS,≤ 0.25
8,WWST,≤ 0.25
9,FRNI,≤ 0.25
10,PVQQ,≤ 0.25
11,TVQN,12.1
12,TVEN,≤ 0.25
13,PVQV,≤ 0.25
14,SPQN,≤ 0.25
15,FVQK,≤ 0.25
16,SPQV,≤ 0.25
17,SPQQ,≤ 0.25
18,TVQQ,12.6
19,NVQK,≤ 0.25
20,TVQK,15.5
21,TVQV,12.7
22,DRLY,≤ 0.25
23,RFEM,≤ 0.25
24,RQMN,≤ 0.25
25,HNHV,≤ 0.25

row,Variant,enrichment ratio
1,THPW,≤ 0.25
2,LWEP,≤ 0.25
3,VYIW,≤ 0.25
4,GCNG,≤ 0.25
5,ANGH,11.6
6,ANGM,21.9
7,ANVM,14.9
8,ANDM,≤ 0.25
9,ANDS,≤ 0.25
10,AHGH,≤ 0.25
11,ANGR,≤ 0.25
12,ARVM,14.7
13,ARGM,≤ 0.25
14,ANGP,≤ 0.25
15,ARVA,≤ 0.25
16,ANGD,≤ 0.25
17,SWFD,≤ 0.25
18,HSAA,≤ 0.25
19,FPVD,≤ 0.25
20,VQYV,≤ 0.25
21,DVLV,≤ 0.25
22,PCEH,≤ 0.25
23,WFYE,≤ 0.25
24,LTRP,≤ 0.25
25,YRLF,≤ 0.25

row,Variant,enrichment ratio
1,ANNM,12.9
2,ANCK,6.46
3,ANPM,≤ 0.25
4,RPWW,≤ 0.25
5,HFCW,≤ 0.25
6,QNGM,16
7,QRGV,≤ 0.25
8,QNGV,22.1
9,QNYM,≤ 0.25
10,QNGD,≤ 0.25
11,QNHV,≤ 0.25
12,EKNQ,≤ 0.25
13,NNYE,≤ 0.25
14,HMKK,≤ 0.25
15,DNAG,≤ 0.25
16,FMVV,≤ 0.25
17,MREV,≤ 0.25
18,HMSI,≤ 0.25
19,QCTL,≤ 0.25
20,SHCQ,21.1
21,THCQ,14.3
22,SHCI,6.63
23,YHCQ,≤ 0.25
24,SHCA,2.47
25,VHCQ,≤ 0.25

row,Variant,enrichment ratio
1,PQRE,≤ 0.25
2,TLYI,0.826
3,RITC,≤ 0.25
4,RFYH,≤ 0.25
5,FWFN,≤ 0.25
6,ERAC,≤ 0.25
7,SIAL,15.1
8,SKRL,≤ 0.25
9,SKNL,≤ 0.25
10,SQAL,7.54
11,RIAL,≤ 0.25
12,SRAL,≤ 0.25
13,KYAL,≤ 0.25
14,SPAL,≤ 0.25
15,SFAL,≤ 0.25
16,SAAL,12.8
17,SNAL,12.1
18,SKAL,12.2
19,ETHL,≤ 0.25
20,VYRH,≤ 0.25
21,PVYN,≤ 0.25
22,RLWM,≤ 0.25
23,LPNQ,≤ 0.25
24,YSKE,≤ 0.25
25,NNAF,≤ 0.25

row,Variant,enrichment ratio
1,TTGS,8.05
2,WDHH,≤ 0.25
3,GVIH,≤ 0.25
4,QAPP,≤ 0.25
5,SSAL,12.2
6,TTAL,18.4
7,YTAL,≤ 0.25
8,NIAL,1.57
9,ITAL,0.733
10,TIAL,12.9
11,NSAL,≤ 0.25
12,STAL,11.5
13,WIAL,≤ 0.25
14,SLAL,10.6
15,MTAL,5.98
16,QEAL,≤ 0.25
